# Reference: PMC9838217, “Structure of SALL4 zinc finger domain reveals link between AT-rich DNA binding and Okihiro syndrome”
# Substitutions are numbered along the chain they refer to.
# Legend:
# Assay in all cases: HT-SELEX; high values mean tight binding
# Conditions in all cases: protein: recombinant; vector His6-GST; dsDNA, one strand shown
# SALL4 ZFC4 WT (HT-SELEX) = biological target: T1, SALL4 ZFC4 WT (HT-SELEX) (Mus musculus, UniProt Q8BX22 870-940)
# T1 sequence: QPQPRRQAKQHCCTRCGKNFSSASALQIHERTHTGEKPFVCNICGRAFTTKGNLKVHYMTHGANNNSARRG
# Procedure, shortened: (§1)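 Each canonical k-mer's binding signal is its read fraction expressed as fold change over the initial random library. Reads came from MiSeq sequencing, scanned for 6-mers, after up to 6 triplicate cycles in which purified recombinant mouse SALL4 zinc finger cluster 4 (residues 870–940, 1 µg) bound library DNA (1.5 µg first cycle, 200 ng later) in 100 µl of 10 mM Tris–HCl pH 7.5, 50 mM NaCl, poly(dI-dC), DTT for 10 min at room temperature. Complexes were then Ni2+ bead-captured, washed, PCR-amplified and reselected.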
# [1] = biological target: T2, SALL4 ZFC4 R900W (HT-SELEX) (Mus musculus, UniProt Q8BX22 870-940, R900W)
# T2 sequence: T1 sequence with R31W
# Procedure, shortened: as §1
# [2] = biological target: T3, SALL4 ZFC4 G921D (HT-SELEX) (Mus musculus, UniProt Q8BX22 870-940, G921D)
# T3 sequence: T1 sequence with G52D
# Procedure, shortened: as §1
Sequence,binding signal (SALL4 ZFC4 WT (HT-SELEX)) [fold-change vs cycle 0],binding signal [1] [fold-change vs cycle 0],binding signal [2] [fold-change vs cycle 0]
TCGAAA,0.999 ± 0.0813,1.02 ± 0.0328,1.06 ± 0.0355
ATCGAT,1.23 ± 0.075,1.21 ± 0.0415,1.3 ± 0.0771
GTTCAA,1.2 ± 0.0638,1.34 ± 0.0679,1.3 ± 0.0535
ATACTA,2.04 ± 0.115,2.07 ± 0.172,1.84 ± 0.179
CACACA,0.666 ± 0.03,0.777 ± 0.0199,0.826 ± 0.0389
AGGATA,1.55 ± 0.0339,1.69 ± 0.0876,1.5 ± 0.15
GGAGTA,0.898 ± 0.0231,0.991 ± 0.0565,1.01 ± 0.0114
ATTATC,2.31 ± 0.229,2.08 ± 0.177,1.85 ± 0.207
GCAGAA,0.567 ± 0.022,0.629 ± 0.0163,0.688 ± 0.0217
TAATGA,2.15 ± 0.16,2.16 ± 0.14,1.9 ± 0.22
GGACTA,0.732 ± 0.0464,0.855 ± 0.0609,0.897 ± 0.0585
CCAACA,0.656 ± 0.00995,0.739 ± 0.0191,0.817 ± 0.0303
GAGTAC,0.903 ± 0.0224,0.992 ± 0.045,1.04 ± 0.0172
CCTAGG,0.46 ± 0.0474,0.588 ± 0.0412,0.669 ± 0.0278
AGCTGA,0.687 ± 0.028,0.802 ± 0.0342,0.882 ± 0.0146
AGTCAT,1.45 ± 0.0471,1.53 ± 0.0494,1.46 ± 0.106
GTGGGA,0.413 ± 0.0385,0.478 ± 0.0252,0.567 ± 0.0443
AAAGCA,1.06 ± 0.0392,1.13 ± 0.0246,1.14 ± 0.0213
AGTTGA,1.26 ± 0.0298,1.43 ± 0.0288,1.37 ± 0.0654
AGCTCA,0.694 ± 0.0391,0.773 ± 0.0155,0.872 ± 0.0134
ATAACC,1.63 ± 0.137,1.47 ± 0.11,1.38 ± 0.107
ACGTAA,1.19 ± 0.0733,1.3 ± 0.0477,1.21 ± 0.0842
AGGACA,0.769 ± 0.0198,0.906 ± 0.0391,0.947 ± 0.0205
AGATAT,2.61 ± 0.24,2.08 ± 0.11,1.86 ± 0.213
ATAAGG,1.55 ± 0.0418,1.63 ± 0.0717,1.46 ± 0.077
CTGTGA,0.75 ± 0.0215,0.869 ± 0.0352,0.91 ± 0.0154
CTGAAA,1.19 ± 0.0701,1.28 ± 0.0787,1.21 ± 0.0732
CAGAGA,0.765 ± 0.0216,0.92 ± 0.0161,0.951 ± 0.0212
AGCACA,0.64 ± 0.039,0.77 ± 0.0406,0.894 ± 0.0466
CTGGTC,0.403 ± 0.00696,0.499 ± 0.0159,0.601 ± 0.0523
